From PubChem BioAssay (NCATS)
Records with an inconclusive call do not appear. Activity calls are given as the source filed them. Calls follow the shape of the dose curve; as a rule, active = well fitted inhibition curve with a large enough effect; inconclusive = small, poorly fitted or top-dose-only effect; inactive = flat fitted curve, though single readings scatter.

Assays:
Assay in all cases: qHTS profiling for inhibitors of Plasmodium falciparum proliferation (AID 504749); also: nearly all actives have a fitted effect of over 60% in size
Conditions in all cases: P. falciparum in erythrocytes, SYBR Green DNA, 72 h; series mostly up to 28.7 µM
CP185 = tested on: CP185
Summary of the method: (§1)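 Infected RBCs, 0.3% parasitemia/2.5% Hct final; cpd 72 h, 37 C, 5% CO2; lysis buffer with saponin/triton/SYBR Green I, o/n RT dark; FI 485/535; norm. to artemisinin (0.29 uM) and DMSO.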

CP191 = tested on: CP191
Summary of the method: as §1

CP192 = tested on: CP192
Summary of the method: as §1

CP194 = tested on: CP194
Summary of the method: as §1

CP201 = tested on: CP201
Summary of the method: as §1

CP211 = tested on: CP211
Summary of the method: as §1

CP215 = tested on: CP215
Summary of the method: as §1

CP217 = tested on: CP217
Summary of the method: as §1

CP237 = tested on: CP237
Summary of the method: as §1

CP238 = tested on: CP238
Summary of the method: as §1

CP247 = tested on: CP247
Summary of the method: as §1

CP250 = tested on: CP250
Summary of the method: as §1

CP252 = tested on: CP252
Summary of the method: as §1

CP256 = tested on: CP256
Summary of the method: as §1

CP262 = tested on: CP262
Summary of the method: as §1

CP265 = tested on: CP265
Summary of the method: as §1

CP266 = tested on: CP266
Summary of the method: as §1

CP268 = tested on: CP268
Summary of the method: as §1

CP203 = tested on: CP203
Summary of the method: as §1

CP260 = tested on: CP260
Summary of the method: as §1

Measured: Potency

CC(=O)[C@H]1CC[C@H]2[C@@H]3CC[C@H]4C[C@](C)(O)CC[C@]4(C)[C@H]3CC[C@]12C
not listed: CP203 | CP260
inactive: all other assays above

CC(C)CC(N(C)C)C1(c2ccc(Cl)cc2)CCC1 (stereo not drawn)
inactive: all assays above

O=P1(NCCCl)OCCCN1CCCl (stereo not drawn)
not listed: CP203
inactive: all other assays above

CCC(COC(=O)c1cc(OC)c(OC)c(OC)c1)(c1ccccc1)N(C)C (stereo not drawn)
not listed: CP237
inactive: all other assays above

CC(C)=CC1C(C(=O)OCc2cccc(Oc3ccccc3)c2)C1(C)C (stereo not drawn)
not listed: CP260
inactive: all other assays above

O=C1NCN(c2ccccc2)C12CCN(CC1COc3ccccc3O1)CC2 (stereo not drawn)
not listed: CP237 | CP203 | CP260
inactive: all other assays above

CC1OC(C)OC(C)O1 (stereo not drawn)
inactive: all assays above

COc1ccccc1N1CCNCC1
not listed: CP203 | CP260
inactive: all other assays above

CN(C)CCc1ccc(O)cc1
not listed: CP266
inactive: all other assays above

Oc1cccc2cccnc12
not listed: CP203
inactive: all other assays above

CCCC(C)(COC(N)=O)COC(=O)NC(C)C (stereo not drawn)
inactive: all assays above

NCCc1cc(O)c(O)cc1O
not listed: CP203
inactive: all other assays above

CCC(C(N)=O)N1CCCC1=O (stereo not drawn)
not listed: CP262
inactive: all other assays above

COc1ccc(C(=O)c2c(C)n(CCN3CCOCC3)c3ccccc23)cc1
not listed: CP250 | CP266 | CP203
inactive: all other assays above
